From PubChem BioAssay AID1745853 (National Center for Advancing Translational Sciences (NCATS), 2022)
Screen size: about 25,000 compounds; about 970 (3.9%) were called active. Not shown: some 8% with an inconclusive outcome. The sample holds actives, similar compounds and a random draw of the others, so the mix is not that of the screen. How the calls were made is not given here.

What was measured:
Experiment in all cases: Primary Screen for Target Class Profiling of Small Molecule Inhibitors of Methyltransferases
[1] = biological target: Catechol O-methyltransferase (Homo sapiens) (UniProt P21964); details: purified enzyme, MTase-Glo SAH luminescence; activity change, negative = inhibition: at 40 µM, stronger effect = lower value; outcome: 40 uM
Summary of the method: (§1)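 Each enzyme was assayed with SAM and its substrate. SAH formation detected by MTase-Glo luminescence; single-point 40 uM screen[…].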

[2] = biological target: Glycine N-methyltransferase (Homo sapiens) (UniProt Q14749); details: purified enzyme, MTase-Glo SAH luminescence; measured here: GNMT inhibition; at 40 µM; stronger effect = lower value
Summary of the method: as §1

[3] = biological target: Guanidinoacetate N-methyltransferase (Homo sapiens) (UniProt Q14353); details: purified enzyme, MTase-Glo SAH luminescence; measured here: GAMT inhibition; at 40 µM; stronger effect = lower value
Summary of the method: as §1

[4] = biological target: Histamine N-methyltransferase (Homo sapiens) (UniProt P50135); details: purified enzyme, MTase-Glo SAH luminescence; measured here: HNMT inhibition; at 40 µM; stronger effect = lower value
Summary of the method: as §1

[5] = biological target: Nicotinamide N-methyltransferase (Homo sapiens) (UniProt P40261); details: purified enzyme, MTase-Glo SAH luminescence; measured here: NNMT inhibition; at 40 µM; stronger effect = lower value
Summary of the method: as §1

[6] = biological target: Phenylethanolamine N-methyltransferase (Homo sapiens) (UniProt P11086); details: purified enzyme, MTase-Glo SAH luminescence; measured here: PNMT inhibition; at 40 µM; stronger effect = lower value
Summary of the method: as §1
On the % scale 0 is the no-effect control and ±100 the full control effect.

Chain of Nicotinamide N-methyltransferase (Homo sapiens) (P40261 whole entry, looked up): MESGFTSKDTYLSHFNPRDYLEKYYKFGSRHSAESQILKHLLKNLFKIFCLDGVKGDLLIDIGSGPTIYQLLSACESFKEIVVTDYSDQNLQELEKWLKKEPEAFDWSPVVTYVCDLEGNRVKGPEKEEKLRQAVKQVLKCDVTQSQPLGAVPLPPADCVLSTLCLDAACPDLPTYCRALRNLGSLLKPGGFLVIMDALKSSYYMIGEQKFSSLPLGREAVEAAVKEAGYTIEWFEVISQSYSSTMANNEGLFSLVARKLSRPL
Chain of Phenylethanolamine N-methyltransferase (Homo sapiens) (P11086 whole entry, looked up): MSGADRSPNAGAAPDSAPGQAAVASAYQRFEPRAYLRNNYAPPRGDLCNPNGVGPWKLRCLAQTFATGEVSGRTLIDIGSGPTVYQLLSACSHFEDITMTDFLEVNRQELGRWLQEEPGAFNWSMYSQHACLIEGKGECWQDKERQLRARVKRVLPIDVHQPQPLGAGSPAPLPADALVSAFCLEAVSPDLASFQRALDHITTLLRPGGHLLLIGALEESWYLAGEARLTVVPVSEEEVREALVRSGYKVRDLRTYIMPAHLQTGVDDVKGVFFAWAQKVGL
Chain of Glycine N-methyltransferase (Homo sapiens) (Q14749 whole entry, looked up): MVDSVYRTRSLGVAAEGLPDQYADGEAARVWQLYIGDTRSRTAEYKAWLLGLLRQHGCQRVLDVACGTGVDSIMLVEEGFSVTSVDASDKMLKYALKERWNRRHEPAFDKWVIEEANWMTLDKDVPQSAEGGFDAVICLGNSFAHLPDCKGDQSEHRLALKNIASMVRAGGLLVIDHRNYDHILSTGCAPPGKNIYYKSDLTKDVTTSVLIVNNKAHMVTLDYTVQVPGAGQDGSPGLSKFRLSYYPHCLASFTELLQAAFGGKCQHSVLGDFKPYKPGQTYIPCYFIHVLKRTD
Chain of Catechol O-methyltransferase (Homo sapiens) (P21964 whole entry, looked up): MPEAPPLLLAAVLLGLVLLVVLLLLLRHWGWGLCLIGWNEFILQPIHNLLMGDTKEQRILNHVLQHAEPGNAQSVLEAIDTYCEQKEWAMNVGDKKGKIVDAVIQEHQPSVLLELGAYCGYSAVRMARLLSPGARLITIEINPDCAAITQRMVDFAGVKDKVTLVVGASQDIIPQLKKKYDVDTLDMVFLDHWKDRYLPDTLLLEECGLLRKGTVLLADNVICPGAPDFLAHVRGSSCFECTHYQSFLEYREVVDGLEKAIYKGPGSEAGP
Chain of Histamine N-methyltransferase (Homo sapiens) (P50135 whole entry, looked up): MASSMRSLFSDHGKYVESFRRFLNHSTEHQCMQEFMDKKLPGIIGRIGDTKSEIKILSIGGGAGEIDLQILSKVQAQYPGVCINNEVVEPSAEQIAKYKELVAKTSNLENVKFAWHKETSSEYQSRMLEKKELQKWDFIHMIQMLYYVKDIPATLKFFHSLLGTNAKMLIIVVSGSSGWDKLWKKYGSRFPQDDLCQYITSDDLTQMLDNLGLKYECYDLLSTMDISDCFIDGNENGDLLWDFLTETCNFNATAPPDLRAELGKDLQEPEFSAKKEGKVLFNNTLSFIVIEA

Compound | activity change, negative = inhibition [1] | activity change, negative = inhibition [2] | activity change, negative = inhibition [3] | activity change, negative = inhibition [4] | activity change, negative = inhibition [5] | activity change, negative = inhibition [6] | outcome [1]
CN(C)[C@@H]1C(=O)C(C(N)=O)=C(O)[C@@]2(O)C(=O)C3=C(O)c4c(O)ccc(Cl)c4[C@@H](O)[C@H]3C[C@@H]12 | -74.5% (active) | -24.2% | 6.87% | 3.22% | -8.53% | -5.78% | 
C[C@@H]1C[C@H]2O[C@@]3(O[C@@H]2C(C)(C)O)C(O)[C@@]2(C)C4CCC5C(C)(C)[C@@H](O[C@H]6OC[C@H](O)[C@@H](O)[C@@H]6O)CC[C@@]56C[C@@]46CC[C@]2(C)C13 (stereo not given in full) | -3.8% (inactive) | 0% | -1.51% | -4.39% | -13.7% | -0.709% | 
Cc1cc2c(cc3n2CC(C)(C(=O)NC2CCCCC2)N(C2CCCCCC2)C3=O)o1 (stereo not given) | 3.65% (inactive) | 2.96% | 9.51% | 3.49% | -0.25% | -2.76% | 
O=C(c1ccc(C(F)(F)F)cc1)N1CCC2(COc3ccncc3[S+](=O)([O-])N2)C1 (stereo not given) | -0.613% (inactive) | -4.6% | -3.02% | -0.962% | -5.7% | -0.429% | 
O=C(Cn1nc2n(Cc3ccc(F)cc3)c(=O)c3ccccc3n2c1=O)c1cccc(Cl)c1 | 5.66% (inactive) | 4.51% | 0% | 7.94% | -8.66% | 4.49% | 
CCOc1ccccc1CN1C(=O)c2ccc(-c3ccco3)n2CC1(C)C(=O)NC1CCCCC1 (stereo not given) | 5.26% (inactive) | -1.1% | 0% | 5.47% | 3.87% | 0.061% | 
CCC[C@H]1CN(C(=O)c2ccc3c(c2)NC(=O)CN3)C[C@@H]1N | -3.16% (inactive) | -3.38% | -8.81% | -2.88% | -6.82% | -2.87% | 
COc1cc(N)c(Cl)cc1C(=O)NC[C@@H]1CCN2CCC[C@@H]12 | -17.2% (inactive) | -4.41% | -14.1% | -11.2% | -21.4% | -18.4% | 
CCC(=O)N1Cc2ccccc2OC2(CCN(C(C)C)CC2)C1 | -1.54% (inactive) | -3.35% | -0.819% | 0.171% | -3.98% | -4.26% | 
CCc1ccc(S(=O)(=O)c2nnn3c2nc(N2CCCCC2)c2ccccc23)cc1 | 3.62% (inactive) | 0.777% | 0% | 6.93% | -3.24% | -1.25% | 
Cc1nonc1OCCn1ccnc1-c1cn(C2CCNCC2)nn1 | 0.411% (inactive) | -2.5% | -0.534% | -2.48% | -2.16% | -1.03% | 
O=C(N[C@@H]1CN(C2CCOCC2)CC[C@@H]1CO)c1ccccc1 | -14.8% (inactive) | -7.11% | -12.7% | -6.52% | -17.2% | -14.2% | 
O=c1c2ccccc2n2c(=O)n(Cc3ccccc3)nc2n1Cc1ccc(F)cc1 | 6.23% (inactive) | 9.17% | 3.06% | 12.4% | 6.51% | 5.22% | 
Cc1cnc(-c2ccccc2)n1CCNC(=O)CCC1CCCC1 | -2.65% (inactive) | -4.13% | -6.61% | -3.82% | -12.7% | -3.43% | 
Cc1cccc(CSc2nnc3n(CC(C)C)c(=O)c4ccccc4n23)c1 | 2.1% (inactive) | -7.23% | 0.416% | 3.69% | -10.9% | 4.42% | 
CCCN1C(=O)c2c(C(=O)NCCc3ccco3)ncn2CC1(C)C(=O)NCc1ccc(C)cc1 (stereo not given) | 7.22% (inactive) | 0.693% | 0.268% | 5.09% | 4.66% | 9% | 
COc1ccccc1CCN1C(=O)c2ccc(-c3ccco3)n2CC1(C)C(=O)NC1CCCCCC1 (stereo not given) | -0.859% (inactive) | -4.07% | 0% | -1.27% | -3.86% | -2.83% | 

Compound | activity change, negative = inhibition [1] | activity change, negative = inhibition [2] | activity change, negative = inhibition [3] | activity change, negative = inhibition [4] | activity change, negative = inhibition [5] | activity change, negative = inhibition [6] | outcome [1]
CC1(C=O)CC[C@]2(C(=O)O[C@@H]3O[C@H](CO)[C@@H](O)[C@H](O)[C@H]3O)CC[C@]3(C)C(=CCC4[C@@]5(C)C[C@H](O)[C@H](O[C@@H]6OC[C@@H](O)[C@H](O)[C@H]6O)[C@@](C)(CO)C5CC[C@]43C)C2C1 (stereo not given in full) | -12.2% (inactive) | -0.721% | -3.55% | -5.71% | -15.1% | 2.58% | 
CC1CCCC(NC(=O)C2(C)Cn3c(cc4sccc43)C(=O)N2c2ccc(Cl)cc2)C1C (stereo not given) | -1.19% (inactive) | -1.5% | 2.58% | -0.753% | 2.89% | -5.61% | 
CC(=O)c1cnc2ccc(-c3cc(Cl)c(O)c(Cl)c3)nc2c1NC1CCC(CN(C)C)CC1 (stereo not given) | 2.27% (active) | -9.49% | 1.31% | -75.4% | -14.2% | 0.349% | 
Cc1cc(C(=O)N2CCCCCC2CN2CCC(C)CC2)nn1C (stereo not given) | -10.6% (inactive) | 0.743% | 0.856% | 0.525% | -2.25% | -1.05% | 
COc1ccc(OC)c(CCNC(=O)CCn2ccc3cc(S(=O)(=O)N4CCCC4)ccc32)c1 | 1.88% (inactive) | 1.91% | 4.56% | 3.65% | -0.408% | 0.497% | 
CCC(C)C(=O)OC1C(C)C2(O)C(C=C(CO)CC3(O)C(=O)C(C)=CC32)C2C(C)(C)C12OC(=O)C(C)C (stereo not given) | -2.75% (inactive) | -4.22% | -5.2% | -3.1% | -15.7% | -0.901% | 
CN1CCCC1Cc1c[nH]c2ccc(CCS(=O)(=O)c3ccccc3)cc12 (stereo not given) |  | -2.16% |  | -89.9% |  |  | active
CC1(C(=O)NC2CCCCC2)Cn2c(ccc2-c2ccccc2)C(=O)N1CCC1=CCCCC1 (stereo not given) | 6.36% (inactive) | 9.19% | 0.753% | 8.84% | 8.48% | 6.08% | 
CN(CC(=O)N1CCC2(CCNCC2)CC1)Cc1cccnc1 | -5.94% (inactive) | -3.63% | -4.3% | -5.87% | -4.19% | -3.85% | 
COc1ccccc1N1CCN(C(=O)C[C@@H]2C[C@@H](C(C)C)[C@H](CO)C=C2C)CC1 | -4.58% (inactive) | -5.78% | -7.59% | -2.03% | -11.8% | 3.34% | 
Cc1ccc(C)c(Cn2nc3n(C)c(=O)c4ccc(C(=O)NC5CCCCC5)cc4n3c2=O)c1 | 4.71% (inactive) | -4.89% | 0.055% | 2.18% | 5.92% | 6.36% | 
CCCN1C(=O)c2cc(C(=O)N3CCC(C)CC3)nn2CC1(C)C(=O)NC1CCCC1 (stereo not given) | -0.787% (inactive) | -3.38% | 3.26% | 4.03% | -4.98% | -1.07% | 
CCOc1ccc(N2C(=O)c3cc(-c4ccc(OC)cc4)nn3CC2(C)C(=O)NCc2ccccc2OC)cc1 (stereo not given) | 4.86% (inactive) | 7.45% | 4.82% | 9.26% | 5.96% | 0.163% | 
CCCNC(=O)Cn1ccc2cc(S(=O)(=O)N3CCCCC3)ccc21 | 4.84% (inactive) | 9.68% | 1.89% | 7.8% | 9.14% | 4.01% | 
O=C1Nc2ccc(O)cc2O[C@H]1O[C@@H]1O[C@H](CO)[C@@H](O)[C@H](O)[C@H]1O | 2.34% (inactive) | 1.1% | 7.9% | 2.99% | -5.97% | 2.07% | 
CCn1c(=O)n(CC)c2cc(S(=O)(=O)Nc3ccc(Br)c(C)c3)c(Cl)cc21 | -4.03% (inactive) | -3.14% | 3.91% | -0.387% | -1.18% | -4.27% | 
